Compound activity: PubChem, several laboratories
Rows were chosen to be rich in hits. Some 4.7% of all compounds tested hit in one or more screens of this group.
PLK1 inh: PLK1 (human) kinase inhibition; P53350; recombinant PLK1 kinase, TR-FRET peptide phosphorylation; inhibition, % at 10 µM; actives 0.53% (n = 97,000); AID 619;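 active means inhibition of 50% or more in the single-concentration screen; inactive means inhibition below 50%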
PTK2B oligo ant: antagonists of human Pyk2 oligomerization | z-score (the deposit names both 25 µM and 10 µM) | Q293 cells, Pyk2 FERM NanoBiT luminescence; stronger effect = lower value | actives 0.83% (n = 99,000);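 active means Z-score of -3 or lower, scaled per plate to the spread of control and sample wells; inactive means z-score above -3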;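 further: negative z-score means lost luminescence so less FERM oligomerization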
hDAT+cocaine: human DAT dopamine uptake with cocaine, either direction; actives 1.3% (n = 110,000); Q01959; B-score at 10 µM; LLC-PK1 hDAT cells, [14C]-dopamine uptake with cocaine IC80; actives deviate in either direction;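 active means Z score or B-score, a plate-position-corrected score, falls beyond the plate's 99.7% confidence bounds, in either direction; inactive means both scores lie inside the 99.7% bounds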
sdo1 growth: restores growth of sdo1-depleted yeast; S. cerevisiae sdo1-depleted JHY4D growth rescue, OD600 30 h; stronger effect = higher value; pdr5 snq2 efflux-pump mutant strain; z-score at 10 µM; actives 0.21% (n = 140,000); AID 817;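 active means z-score above 3 at both the 24 hr and the 30 hr optical density reads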
PLK1 PBD inh: Plk1 (human) PBD binding inhibition. P53350. Plk1 PBD phosphopeptide binding, fluorescence polarization. inhibition, %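 (tested at about 20 µM)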. actives 0.13% (n = 97,000). AID 693; in the data active means inhibition above about 34%, passing the limit was not always enough
Cav32 inh: human Cav3.2 channel inhibition, primary screen; AID 449739; B-score at 10 µM; actives 4% (n = 100,000); Cav3.2-expressing cells, Fluo-4 calcium fluorescence FDSS; stronger effect = lower value;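 active means single-dose well whose peak fluorescence ratio is a statistical outlier from its plate by either plate-standardised score or position-corrected B-score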
Target sequence (O95180 whole entry, looked up): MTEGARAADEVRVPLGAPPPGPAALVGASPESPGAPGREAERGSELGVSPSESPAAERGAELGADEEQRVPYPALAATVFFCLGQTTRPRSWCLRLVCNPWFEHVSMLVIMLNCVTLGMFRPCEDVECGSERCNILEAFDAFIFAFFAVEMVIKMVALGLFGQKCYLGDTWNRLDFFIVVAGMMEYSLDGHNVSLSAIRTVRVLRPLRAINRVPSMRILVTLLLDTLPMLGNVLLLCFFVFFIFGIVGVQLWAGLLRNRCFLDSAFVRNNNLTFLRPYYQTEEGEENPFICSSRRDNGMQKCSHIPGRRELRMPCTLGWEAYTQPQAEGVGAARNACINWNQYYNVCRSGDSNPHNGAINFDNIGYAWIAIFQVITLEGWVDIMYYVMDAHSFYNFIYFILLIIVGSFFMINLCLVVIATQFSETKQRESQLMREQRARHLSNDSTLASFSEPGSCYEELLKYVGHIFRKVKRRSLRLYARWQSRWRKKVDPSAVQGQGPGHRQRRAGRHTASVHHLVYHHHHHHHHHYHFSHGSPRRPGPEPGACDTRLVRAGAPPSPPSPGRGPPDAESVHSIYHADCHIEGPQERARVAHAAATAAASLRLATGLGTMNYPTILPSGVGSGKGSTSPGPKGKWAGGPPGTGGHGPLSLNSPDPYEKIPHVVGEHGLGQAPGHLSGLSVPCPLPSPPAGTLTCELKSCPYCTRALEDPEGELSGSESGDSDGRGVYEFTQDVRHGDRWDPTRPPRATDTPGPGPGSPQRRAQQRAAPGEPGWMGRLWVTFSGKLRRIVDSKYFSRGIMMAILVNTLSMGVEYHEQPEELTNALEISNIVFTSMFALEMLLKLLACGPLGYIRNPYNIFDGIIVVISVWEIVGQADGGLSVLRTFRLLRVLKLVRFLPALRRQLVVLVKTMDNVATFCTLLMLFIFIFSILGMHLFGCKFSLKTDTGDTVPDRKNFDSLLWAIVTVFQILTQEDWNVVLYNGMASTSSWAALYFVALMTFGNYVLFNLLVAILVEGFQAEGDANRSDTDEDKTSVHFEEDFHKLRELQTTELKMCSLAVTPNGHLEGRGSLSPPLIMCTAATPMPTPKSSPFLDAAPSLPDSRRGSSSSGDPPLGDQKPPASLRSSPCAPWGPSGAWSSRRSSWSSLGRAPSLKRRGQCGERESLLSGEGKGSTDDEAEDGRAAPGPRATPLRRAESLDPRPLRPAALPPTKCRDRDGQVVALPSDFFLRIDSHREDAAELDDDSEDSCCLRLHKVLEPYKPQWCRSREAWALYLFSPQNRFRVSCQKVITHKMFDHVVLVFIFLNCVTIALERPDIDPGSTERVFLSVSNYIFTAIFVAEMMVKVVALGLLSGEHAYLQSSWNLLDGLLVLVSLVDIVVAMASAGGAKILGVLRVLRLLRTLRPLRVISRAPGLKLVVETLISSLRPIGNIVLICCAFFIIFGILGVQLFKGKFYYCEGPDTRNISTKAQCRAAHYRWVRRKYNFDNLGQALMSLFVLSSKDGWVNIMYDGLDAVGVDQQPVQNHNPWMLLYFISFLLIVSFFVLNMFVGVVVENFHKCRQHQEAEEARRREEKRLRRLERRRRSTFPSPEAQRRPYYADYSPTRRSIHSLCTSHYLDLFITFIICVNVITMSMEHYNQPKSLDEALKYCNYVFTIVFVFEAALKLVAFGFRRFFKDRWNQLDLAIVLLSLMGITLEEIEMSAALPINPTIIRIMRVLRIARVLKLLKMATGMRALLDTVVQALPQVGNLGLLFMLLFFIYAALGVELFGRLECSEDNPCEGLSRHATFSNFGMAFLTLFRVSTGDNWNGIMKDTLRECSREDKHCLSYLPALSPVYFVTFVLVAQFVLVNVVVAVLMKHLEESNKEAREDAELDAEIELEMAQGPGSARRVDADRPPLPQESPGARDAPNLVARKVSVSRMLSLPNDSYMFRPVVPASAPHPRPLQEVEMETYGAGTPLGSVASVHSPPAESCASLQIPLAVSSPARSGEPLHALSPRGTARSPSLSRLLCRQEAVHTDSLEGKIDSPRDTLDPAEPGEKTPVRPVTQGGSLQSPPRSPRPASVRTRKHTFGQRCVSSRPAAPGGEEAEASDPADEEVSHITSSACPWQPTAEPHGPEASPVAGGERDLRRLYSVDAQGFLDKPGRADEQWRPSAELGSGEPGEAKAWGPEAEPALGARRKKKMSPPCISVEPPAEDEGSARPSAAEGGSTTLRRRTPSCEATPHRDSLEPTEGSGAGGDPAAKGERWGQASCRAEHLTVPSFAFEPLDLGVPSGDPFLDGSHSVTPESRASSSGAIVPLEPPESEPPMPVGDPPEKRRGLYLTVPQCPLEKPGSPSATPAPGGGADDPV
Of the large screens only hits and unclear results are named; the others gave an inactive call.

Cc1cc2nc(SCCN3CCCC3)[nH]c2cc1C	hDAT+cocaine -7.8 (no result: PLK1 inh, PLK1 PBD inh)
COc1cccc(-c2nnc(SCC3CNC(=O)O3)n2-c2ccc(Cl)cc2)c1 (stereo not given)	none (no result: PLK1 inh, PTK2B oligo ant, hDAT+cocaine, PLK1 PBD inh, Cav32 inh)
Cn1c(=O)[nH]c2ccc([N+](=O)[O-])nc21	none (no result: PLK1 inh, PTK2B oligo ant, hDAT+cocaine, PLK1 PBD inh, Cav32 inh)
COc1ccc(-c2cc(-c3nnc(COC(=O)CC4CC5CCC4C5)o3)c3ccccc3n2)cc1OC (stereo not given)	none (no result: PLK1 inh, PTK2B oligo ant, hDAT+cocaine, PLK1 PBD inh, Cav32 inh)
O=C1c2c(O)cc(O)cc2O[C@@]12c1c(cc(O)c3c1O[C@H](c1ccc(O)cc1)[C@@H](O)C3)O[C@@H]2c1ccc(O)cc1	hDAT+cocaine 2.2 (no result: PLK1 inh, PTK2B oligo ant, PLK1 PBD inh)
CCOc1ccc(OCc2ccc(C(=O)N3CCc4ccccc4C3)o2)cc1	Cav32 inh -2.8
CC(C)CC(=O)Nc1ccc2c3c(cccc13)CC2	none (no result: PLK1 inh, PTK2B oligo ant, hDAT+cocaine, PLK1 PBD inh, Cav32 inh)
N#Cc1ccc(CSc2nnc(-c3cccc(S(=O)(=O)N4CCCCC4)c3)o2)cc1	Cav32 inh -7.5
CCc1ccc(S(=O)(=O)Nc2ccc(O)c3c(=O)cc(-c4ccccc4Cl)oc23)cc1	none (no result: PLK1 inh, PTK2B oligo ant, sdo1 growth, PLK1 PBD inh)
Cc1ccccc1Nc1nnc(SCC(=O)NC(=O)NCc2ccco2)s1	none (no result: PLK1 inh, hDAT+cocaine, PLK1 PBD inh, Cav32 inh)
CN1c2ccccc2C(O)=C(C(=S)Nc2ccccc2)S1(=O)=O	none
O=c1[nH]c(NCCO)nc2c1C1(CCCC1)Cc1ccccc1-2	Cav32 inh -4.1
O=C(CC1SC(=NCCc2ccccc2)N(/N=C/c2cccs2)C1=O)Nc1ccc(Cl)cc1 (stereo not given)	none (no result: PLK1 inh, PTK2B oligo ant, hDAT+cocaine, PLK1 PBD inh, Cav32 inh)
CCCCCCn1cnc2c(c1=O)c1nc3ccccc3nc1n2/N=C/c1ccco1	hDAT+cocaine 3.96
CCC1(C)Cc2c(sc3c2c2ncnn2c2nnc(SCC(=O)NCc4ccco4)n32)CO1 (stereo not given)	Cav32 inh 3.73 (no result: PLK1 inh, PLK1 PBD inh)
CCCC(c1nnnn1Cc1ccc(OC)cc1)N1CCN(c2ccccc2OC)CC1 (stereo not given)	Cav32 inh -5.1
CC1(C)CC(=O)c2c(O)c(-c3ccccc3)c(=O)n(-c3ccccc3)c2C1	none (no result: PLK1 inh, hDAT+cocaine, PLK1 PBD inh, Cav32 inh)
CCCc1nc2ccccc2c(=O)n1NC(=O)c1c(O)c2cccc3c2n(c1=O)CCC3	Cav32 inh -8
CNc1nc(NCCOC23CC4CC(CC(C4)C2)C3)nc(OCC(F)(F)F)n1	Cav32 inh -5.4
Cc1ccc(S(=O)(=O)N2CCCC(NC(=O)N3CCN(c4ccccc4)CC3)C2)cc1 (stereo not given)	Cav32 inh -4.4
Cc1cccc(C(=O)NNC2=C(C(=O)C(F)(F)F)CCC2)c1O	Cav32 inh -8
CC(O)C(NS(=O)(=O)c1ccc(Cl)cc1)C(=O)OCc1nnc(-c2ccccc2)o1 (stereo not given)	none
O=C(c1ccccc1)n1nc(-c2ccccc2)nc1NCc1ccco1	none (no result: PTK2B oligo ant, hDAT+cocaine, Cav32 inh)
Cc1cc(Cl)c(S(=O)(=O)Nc2ccc3c(c2)OCO3)cc1OCC(N)=O	none
O=S(=O)(NCCSc1ccc(Cl)cc1)c1ccc2c(c1)OCCO2	Cav32 inh -8.69
O=c1[nH]c(CN(CCO)CCO)nc2c1C1(CCCCC1)Cc1ccccc1-2	Cav32 inh -11
O=C(CSc1cn(CCNC(=O)c2ccccc2)c2ccccc12)NCc1ccco1	PLK1 inh 67 (no result: PTK2B oligo ant)
O=C(NC12CC3CC(CC(C3)C1)C2)N1CCN(S(=O)(=O)c2ccc(Cl)cc2)CC1	Cav32 inh -7
O=C(Nc1ccc(O)c2c(=O)cc(-c3ccccc3Cl)oc12)c1cccs1	none (no result: PLK1 inh, PTK2B oligo ant, sdo1 growth, PLK1 PBD inh)
COc1ccc(CNC(=O)CN2C(=O)C(C)N(c3ccc(C)cc3)C2=O)cc1 (stereo not given)	none (no result: hDAT+cocaine, Cav32 inh)
O=c1cc(-c2ccccc2Cl)oc2c(NS(=O)(=O)c3cc(Cl)cc(Cl)c3O)ccc(O)c12	hDAT+cocaine -6.3 (no result: PLK1 inh, PTK2B oligo ant, PLK1 PBD inh)
COc1ccc(CN(C(=O)CSc2nnc(-c3ccccc3C)o2)c2ccc(F)cc2)cc1	Cav32 inh -4.7
COc1ccc(/C=C\C(=O)c2c(O)ccc3c(C)cc(=O)oc23)cc1OC	none
CCCOc1ccc(N2C(=O)CC(N(CCc3ccc(OC)cc3)C(=O)c3cccc(F)c3)C2=O)cc1 (stereo not given)	Cav32 inh -4.6
CN(C)S(=O)(=O)c1cccc(NC(=O)COC(=O)c2ccc(Br)o2)c1	none
CC(C)n1cnc2c(Nc3ccc(C(=O)O)cc3)nc(Cl)nc21	hDAT+cocaine -4 (no result: PLK1 inh, PTK2B oligo ant, sdo1 growth, PLK1 PBD inh)
Cc1nc2ccc(NC(=O)c3cc([N+](=O)[O-])cc([N+](=O)[O-])c3Cl)cc2s1	none (no result: PLK1 inh, PTK2B oligo ant, hDAT+cocaine, PLK1 PBD inh, Cav32 inh)
COc1ccc(CNC(=O)CS(=O)Cc2nc(-c3ccccc3C)oc2C)cc1 (stereo not given)	PLK1 inh 67 (no result: PTK2B oligo ant)
O=C(CCCCO)CCCCCCCC[C@H]1N[C@H](CO)[C@H](O)[C@@H]1O[C@@H]1O[C@H](CO)[C@@H](O)[C@H](O)[C@H]1O	none (no result: PLK1 inh, PTK2B oligo ant, PLK1 PBD inh)
Cc1cc(S(=O)(=O)N2CCN=C2c2ccccc2)c(Cl)cc1Cl	none (no result: PLK1 inh, PTK2B oligo ant, hDAT+cocaine, PLK1 PBD inh, Cav32 inh)
O=C(NC1CCCCC1)c1ccc(S(=O)(=O)N2CCOCC2)cc1	none
Cc1ccc(SCC(=O)N2c3ccccc3Sc3ccccc32)cc1	Cav32 inh -5.8
COc1ccc(C(c2nnnn2Cc2ccccc2)N2CCN(c3nc4ccccc4s3)CC2)cc1OC (stereo not given)	PTK2B oligo ant -3.8
CCCNC(=O)c1ccccc1NC(=O)c1ccccc1N(C)S(C)(=O)=O	none
CN(/N=C/c1ccc(O)cc1O)c1nc(-c2ccccc2)cc(-c2ccccc2)n1	none (no result: PLK1 inh, PTK2B oligo ant, hDAT+cocaine, PLK1 PBD inh, Cav32 inh)
Cc1ccc(CNC(=O)Cn2c(=O)c3sccc3n(Cc3ccc([N+](=O)[O-])cc3)c2=O)cc1	none (no result: PLK1 inh, PTK2B oligo ant, hDAT+cocaine, PLK1 PBD inh, Cav32 inh)
COc1ccc([N+](=O)[O-])cc1NC(=O)c1ccc(CN(c2ccccc2)S(C)(=O)=O)cc1	none (no result: PLK1 inh, PTK2B oligo ant, hDAT+cocaine, PLK1 PBD inh, Cav32 inh)
CCC(C)c1ccc(NC(=O)C/C(C)=N/NC(=O)c2cnccn2)cc1 (stereo not given)	none (no result: PLK1 inh, PTK2B oligo ant, hDAT+cocaine, PLK1 PBD inh, Cav32 inh)
COC(=O)Nc1ccc(S(=O)(=O)N2CCCC(C(=O)NC3CCS(=O)(=O)C3)C2)cc1 (stereo not given)	none (no result: PLK1 inh, PTK2B oligo ant, hDAT+cocaine, PLK1 PBD inh, Cav32 inh)
COc1ccc([N+](=O)[O-])cc1NC1CCCCC1	Cav32 inh -5
O=C(NCCn1cc(SCc2ccc(F)cc2)c2ccccc21)c1ccccc1F	Cav32 inh -4.7 (no result: PLK1 inh, PTK2B oligo ant, PLK1 PBD inh)
Cc1cc(Cl)c(S(=O)(=O)Nc2ccc3c(c2)OCO3)cc1OCC(=O)NC1CCCCC1	Cav32 inh -4.2
Cc1cccc(C(=O)/C=C2/c3ccccc3CC(C)(C)N2C)c1	Cav32 inh -4.2
Cc1sc(NC(=O)CSC2=NCCS2)nc1-c1ccccc1	Cav32 inh -4.4
O=C(NC12CC3CC(CC(C3)C1)C2)c1ccc(S(=O)(=O)N2CCOCC2)cc1	hDAT+cocaine 2.5 (no result: Cav32 inh)
COc1ccc2oc(=O)c(C(=O)N3CCN(c4ccccc4)CC3)cc2c1	hDAT+cocaine 3.4
CC1CCC(C(C)C)C(OC(=O)CSc2nnc(N)s2)C1 (stereo not given)	Cav32 inh -4.8
O=C(CSC1=NCCS1)Nc1nc2ccccc2s1	none
COCCn1c(-c2ccc(OC)cc2)cnc1SCC(=O)Nc1cccc2ccccc12	Cav32 inh -8.1
Cc1cccc(N(C(=O)Nc2ccccc2)C2=NCC(C)S2)c1 (stereo not given)	PLK1 inh 67 (no result: PTK2B oligo ant)
